Laboratory results reported in PubChem BioAssay AID1159580 (chemical genetic matrix, 2015).
About 2,000 (36%) of roughly 5,500 compounds were called active. Another 18% or so got no clear call; they are omitted. No stated cut-off is given here; in the data, active means normalized growth mostly below about 0.91 (no sharp cut-off); inconclusive means no clear call, values can overlap the other calls; inactive means mostly above about 0.92. This is one part of the list.

Assay: chemical genetic growth profiling, strain panel (AID 1159580);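 further: tested at 20 µM; growth read once vehicle control cultures reached saturation at 30 °C; 1 = growth at the plate median or of vehicle wells; lower values mean less growth of the strain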
Details: S. cerevisiae deletion strains, growth OD

Measured: normalized growth

C[C@H]1C2Cc3ccc(O)cc3[C@]1(C)CCN2CC1CC1
inactive: locus YAL040C, strain CLN3, hits give low values 0.994 | locus YCL061C, strain MRC1 (second series), hits give low values 1.01 | locus YDR150W, strain NUM1, hits give low values 1 | locus YDR363W, strain ESC2, hits give low values 1.02 | locus YER002W, strain NOP16, hits give low values 0.988 | locus YGR078C, strain PAC10, hits give low values 1.01 | locus YGR229C, strain SMI1, hits give low values 1.05 | locus YNL153C, strain GIM3, hits give low values 1.02 | locus YNL175C, strain NOP13, hits give low values 1.02 | locus YNL197C, strain WHI3, hits give low values 1.02 | locus YNL224C, strain SQS1, hits give low values 1 | locus YNL322C, strain KRE1, hits give low values 1.02 | locus YOR083W, strain WHI5 (second series), hits give low values 1.04 | locus YPL055C, strain LGE1, hits give low values 1.02 | locus YPL241C, strain CIN2, hits give low values 1.01
